Measurements: PubChem BioAssay (NCI)
The panel holds about 83,000 compounds, 20% with a hit somewhere; the sample as a whole holds those more often.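 The test compound was applied at a single concentration to cells in 96-well plates for 48 hours, and percent growth was recorded.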 Unmarked numbers belong to inactive results. Active and inactive are the calls of the source. How the source made its calls: active means growth percent below 10; inactive means the rest.

Experiments:
Assay in all cases: NCI-60 one-dose screen, 48 h (100 = growth as untreated, 0 = no growth, -100 = all killed)
Settings in all cases: 10 µM unless noted
[1] = tested on: SR leukemia
[2] = tested on: RPMI-8226 leukemia
[3] = tested on: OVCAR-8 ovarian
[4] = tested on: OVCAR-5 ovarian
[5] = tested on: OVCAR-4 ovarian
[6] = tested on: SK-OV-3 ovarian
[7] = tested on: IGROV1 ovarian
[8] = tested on: HS 578T breast
[9] = tested on: NCI/ADR-RES ovarian
[10] = tested on: OVCAR-3 ovarian

Row | SMILES | growth [1] | growth [2] | growth [3] | growth [4] | growth [5] | growth [6] | growth [7] | growth [8] | growth [9] | growth [10]
1 | COc1ccc(OC)c(C(=O)/C=C/c2cc3c(c(OC)c2OC)OCO3)c1 | 17.8% | 6.09% (active) | 58.1% | 121% | 63.4% | 79.1% | 71.5% | 75.9% | 63.1% | –
2 | CN(C)Cc1ccc(NC(=O)c2cncc(C#Cc3cnc(N)c4ncccc34)c2)cc1F | 2.94% (active) | 35.6% | -18% (active) | 123% | -71.3% (active) | 112% | 100% | 87.3% | 56.9% | –
3 | COc1ccc(-c2ccc3cnc4sc(-c5ccc(OC)cc5)nc4c3n2)cc1 | 83.7% | 87.5% | 96.3% | 97.4% | 96.9% | 92.6% | 94% | 94.4% | 92.9% | –
4 | COc1ccc(/C=C2\COc3ccc(O)cc3C2=O)c(OC)c1OC | 16.5% | 8.76% (active) | 67% | 95.8% | 79.3% | 112% | 91.3% | 78% | 55.1% | 57.2%
5 | COc1cc(/C=C/C(=O)c2cccc(Nc3nc(Nc4ccccc4)nc(Nc4ccccc4)n3)c2)cc(OC)c1OC | 22.4% | -63.1% (active) | 27.2% | 78.8% | 67.4% | 90.3% | 37.3% | 50.3% | 40.6% | –
6 | CNC(=O)c1cc(Oc2ccc3nc(NC(C)=O)sc3c2)ccn1 | 85.4% | 93.8% | 99.9% | 103% | 95.9% | 107% | 104% | 107% | 98.1% | –
7 | COc1ccc(C(=O)C2C(c3ccc(OC)cc3)CN(C)C23C(=O)Nc2ccccc23)cc1 (centres undefined) | 98% | 88.6% | 95.5% | 88.6% | 83.6% | 91.4% | 80.8% | 93.2% | 76.7% | 97.8%
8 | O=C1/C(=C/c2ccc(Cl)cc2)COc2ccc(O)c(O)c21 | 15% | 1.87% (active) | 4.8% (active) | -22.9% (active) | 27.6% | 65.7% | -38% (active) | 20.4% | 3.66% (active) | –
9 | CCNC(=O)c1[nH]cc(-c2ccccc2)c1-c1cc(OC)c2c(c1OC)OCO2 | 93% | 99% | 98.9% | 98.5% | 98.6% | 90.3% | 88.5% | 93.2% | 93% | 104%
10 | CCOC(=O)c1c(C)c2c(n1C)CSc1cc(C(=O)c3ccccc3)c(=O)[nH]c1-2 | 88.3% [100 µM] | 82.3% [100 µM] | 106% [100 µM] | 95.8% [100 µM] | 92.4% [100 µM] | 99.4% [100 µM] | 104% [100 µM] | 90.8% [100 µM] | 91.6% [100 µM] | –
11 | CSc1nc2sc3c(c2c(=O)n1-c1ccc([N+](=O)[O-])cc1)CCCCC3 | 85.4% | 99.4% | 73% | 87.8% | 82.4% | 69.5% | 84.8% | 82.3% | 89.6% | 103%
12 | N#Cc1c(-c2ccc(Cl)cc2)nc(SCC(=O)NC2=NN=C(c3ccccc3)CS2)[nH]c1=O | 42.7% | 73.5% | 101% | 112% | 83.4% | 47.5% | – | 93.7% | 86.7% | –
13 | Cc1nc2c(=O)[nH]c(SCC(=O)Nc3cccc(F)c3)nc2[nH]c1=O | 132% | 110% | 103% | 103% | 101% | 115% | – | 101% | 107% | 111%
14 | COc1ccc(-c2nnc(-c3ccc4c(c3)nc(-c3ccncc3)n4C3CCCCC3)o2)cc1 | 46.6% | 34.1% | 53.5% | 102% | 61.1% | 80.4% | 73.7% | 68.6% | 56.9% | –
